Assay results published in PubChem BioAssay AID651815 (National Center for Advancing Translational Sciences (NCATS), 2012).
About 1,100 (52%) of roughly 2,100 compounds were called active. About 29% were inconclusive and are not listed. The call rests on the fitted dose curve; in most records, active means well fitted inhibition curve with a large enough effect; inconclusive means small, poorly fitted or top-dose-only effect; inactive means no such curve, though single readings can be large or run the other way. The set was probably picked from earlier hits. Some of the results follow.
Further: nearly all actives have a fitted effect of over 65% in size.
Potency means the concentration at half of the fitted maximal effect.

The compounds below were run against DNA dC->dU-editing enzyme APOBEC-3F (Homo sapiens) (UniProt Q8IUX4) (assay: qHTS for inhibitors of Vif-A3F interactions: Cherry picks counterscreen). Conditions: HeLa A3F-eYFP/Vif cells, eYFP fluorescence, 24 h; series mostly up to 46.1 µM.
DNA dC->dU-editing enzyme APOBEC-3F (Homo sapiens), sequence (Q8IUX4 whole entry, looked up): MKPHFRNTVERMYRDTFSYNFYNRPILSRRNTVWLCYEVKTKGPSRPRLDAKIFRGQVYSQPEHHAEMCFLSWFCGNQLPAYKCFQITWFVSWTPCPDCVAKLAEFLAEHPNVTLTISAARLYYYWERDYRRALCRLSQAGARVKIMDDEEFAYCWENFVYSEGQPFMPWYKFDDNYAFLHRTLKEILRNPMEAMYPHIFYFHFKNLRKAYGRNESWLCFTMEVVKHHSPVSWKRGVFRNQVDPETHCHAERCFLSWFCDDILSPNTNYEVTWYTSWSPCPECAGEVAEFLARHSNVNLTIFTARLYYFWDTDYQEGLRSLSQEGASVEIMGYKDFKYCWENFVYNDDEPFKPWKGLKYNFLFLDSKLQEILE
In short: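 Rescue of Vif-driven A3F-eYFP degradation read as cellular eYFP fluorescence after 24 h compound exposure (several concentrations) in stable HeLa cells; MG132 (2 mM stock) as positive control.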
In the case of `CCn1ncc(/C=N\NC(=O)c2csc3ccccc23)c1C`, the Potency is reported as 2.5 µM (active).
With `Cc1ccc2nc(SCC(=O)Nc3ccc4sc(C)nc4c3)c(C#N)cc2c1` the Potency was 16.4 µM (active).
With `CN(C)c1ccc(/C=C/c2ccnc3ccccc23)c(N)c1` the Potency was 8.2 µM (active).
For `COc1ccc(-c2ccc3c(c2)S(=O)(=O)c2cccc(C(=O)NCc4cccc(OC(F)(F)F)c4)c2C3=O)cc1OC`, the Potency was 3.66 µM (active).
With `Cc1cccc2c(=O)n3c(cc12)-c1[nH]c2ccccc2c1CC3` the Potency was 16.4 µM (active).
For `CCCCN(CCCC)c1ccc(/C=C/c2ccnc3ccccc23)cc1`, the Potency was 23.1 µM (active).
For `COc1ccccc1-c1cc(C(=O)NN)[nH]n1`, the Potency was “inactive”.
In the case of `Cc1c(C(=O)OC2CCCCC2)[nH]c2c1C(=O)CC(c1ccccc1Cl)C2` (stereo not drawn), the Potency is reported as 2.06 µM (active).
`CN(CC(=O)Nc1ccc(Cl)c(C(F)(F)F)c1)C(=O)c1ccc(S(=O)(=O)N2CCOCC2)cc1` was tested, and the Potency was 4.44 µM (active).
In the case of `COc1ccccc1C(=O)N1CCN(c2cccc(Cl)c2)CC1`, the Potency is reported as 1.25 µM (active).
With `COc1ccc2c(c1)c1nc3ccccc3nc1n2CC(=O)OC(C)C` the Potency was 3.66 µM (active).
With `COc1ccc2nc(NC(=S)NC(=O)c3ccco3)sc2c1` the Potency was “inactive”.
For `COc1cc(C2c3cc4c(cc3C(OC3OC5COC(c6cccs6)OC5C(O)C3O)C3COC(=O)C23)OCO4)cc(OC)c1O` (stereo not drawn), the Potency was 11.2 µM (active).
With `O=C(Nc1nnc(-c2ccc3c(c2)CCCC3)o1)c1c(F)cccc1F` the Potency was “inactive”.
In the case of `N#C/C=C/N1CCN(C(=O)c2ccco2)CC1`, the Potency is reported as “inactive”.
`CCOc1ccc(-c2cc(C(=O)NCCc3ccc(OC)c(OC)c3)c3c(-c4ccc(F)cc4)[nH]nc3n2)cc1` was tested, and the Potency was 16.4 µM (active).
For `CCN1C/C(=C\c2cccc([N+](=O)[O-])c2)C(=O)/C(=C/c2cccc([N+](=O)[O-])c2)C1`, the Potency was 2.5 µM (active).
With `COc1ccccc1N1CCN(C(=O)c2cc(=O)c3cc(C)cc(C)c3o2)CC1` the Potency was 0.125 µM (active).
For `CCN(CC)c1nc(C)c(C(=S)Nc2cc([N+](=O)[O-])ccc2Cl)s1`, the Potency was “inactive”.
For `CCOC(=O)/C=c1\s/c(=C\c2c(OC)ccc3ccccc23)c(=O)n1CC(=O)NCC1CCCO1` (stereo not drawn), the Potency was 4.61 µM (active).
With `Cc1cccc(-n2c(N)c(-c3nc4ccccc4n3C)c3nc4ccccc4nc32)c1` the Potency was “inactive”.
In the case of `Oc1ccc(-c2nc(-c3ccc(O)c(O)c3)cs2)cc1`, the Potency is reported as 1.25 µM (active).
With `c1cc(SC2CCCCC2)cc(-c2nc3cnccn3c2NC2CCCCC2)c1` the Potency was “inactive”.
For `COc1cccc2sc(Nc3nc(-c4cc5ccccc5oc4=O)cs3)nc12`, the Potency was 3.14 µM (active).
In the case of `COc1ccccc1N=C1NC(=O)/C(=C/c2ccc(N(C)C)cc2)S1`, the Potency is reported as 6.51 µM (active).
`O=C(c1ccccc1)c1c2c(cc3sc4ccccc4[n+]13)-c1cccc3cccc-2c13` was tested, and the Potency was 17.7 µM (active).
`COc1ccc(OC)c(C2C=C(c3ccc(C)c(C)c3)Nc3nnnn32)c1` (stereo not drawn) was tested, and the Potency was 4.98 µM (active).
For `Cc1c(NC(=O)c2csc3c2CCCC3)c(=O)n(-c2ccccc2)n1C`, the Potency was “inactive”.
`CCn1c(SCC(=O)N/N=C/c2ccc(C)s2)nc2ccccc21` was tested, and the Potency was 4.98 µM (active).
For `CCOc1ccc(-n2nnnc2SCC(=O)c2ccccc2)cc1`, the Potency was 15.8 µM (active).
For `CCOC(=O)/C=c1\s/c(=C\c2ccccc2C)c(=O)n1CC(=O)NCc1ccc2c(c1)OCO2`, the Potency was 14 µM (active).
With `N#C/C(=C\c1ccc(Cl)cc1)c1nc2ncccc2[nH]1` the Potency was 15.8 µM (active).
In the case of `Cc1ccc(C(=O)NCCn2c(N)c(C#N)c3nc4ccccc4nc32)cc1`, the Potency is reported as 18.4 µM (active).
For `COCCCN(C(C)=O)c1nc(-c2ccc(OC)cc2)cs1`, the Potency was 17.7 µM (active).
With `C=CCN1C(=O)/C(=C2/Sc3ccc(OC)cc3N2CC)SC1=S` the Potency was 13 µM (active).
`C/C(=N\NC(=O)c1cc(-c2ccncc2)nc2ccccc12)c1ccc(N2CCOCC2)cc1` was tested, and the Potency was “inactive”.
For `O=c1c2ccccc2nc(/C=C/c2ccc([N+](=O)[O-])o2)n1CCCO`, the Potency was 23.1 µM (active).
For `O=C1CSC(=S)N1Cc1cccnc1`, the Potency was 13 µM (active).
In the case of `Brc1ccc2c(c1)C(c1cccnc1)=NNC(c1cccs1)=N2`, the Potency is reported as 14 µM (active).
For `CCN(CC)c1ccc2cc(-c3nnc(-c4ccccc4)o3)c(=O)oc2c1`, the Potency was 0.112 µM (active).
`CCn1c(SCC(=O)Nc2cccc(O)c2)nc2c1c(=O)n(C)c(=O)n2C` was tested, and the Potency was “inactive”.
For `COc1ccc2c(c1)N(C)/C(=C/c1cccc[n+]1C)S2`, the Potency was 14 µM (active).
For `O=C(COC(=O)C12CC3CC(CC(Cl)(C3)C1)C2)N1CCCCC1`, the Potency was “inactive”.
For `CN(C)c1ccc(C=C2SC(=S)N(Cc3ccco3)C2=O)cc1`, the Potency was 3.96 µM (active).
In the case of `O=C1S/C(=C\c2ccc(N3CCOCC3)o2)C(=O)N1c1ccccc1`, the Potency is reported as 3.53 µM (active).
In the case of `CN1C2=CC=CC=CC2=[N+](C)C12C([N+](=O)[O-])=CC(=[N+]([O-])[O-])C=C2[N+](=O)[O-]` (stereo not drawn), the Potency is reported as 12.5 µM (active).
With `CCN(CC)c1ccc2cc(-c3nc4sc5c(c4c(=O)[nH]3)CCC(C(C)(C)C)C5)c(=O)oc2c1` (stereo not drawn) the Potency was “inactive”.
With `Cc1cc(NC(=O)/C(C#N)=C/c2ccc(-c3ccc(SC(F)F)cc3)o2)n(-c2ccccc2)n1` the Potency was 7.31 µM (active).
With `CCSc1nc2ccccc2n1C(=O)/C=C/c1ccc(OC)c(OC)c1` the Potency was 4.98 µM (active).
With `Cc1ccc(-c2nc(-c3cc4cccc(OCc5cccc(F)c5)c4oc3=O)no2)cc1` the Potency was 23.1 µM (active).
In the case of `COc1ccc(NC(=O)c2cc(-c3ccccc3OC)on2)cc1`, the Potency is reported as 6.27 µM (active).
In the case of `COc1ccc(-c2cc3ccccc3oc2=O)cc1NC(=S)NC(=O)c1ccc2c(c1)OCCO2`, the Potency is reported as 6.51 µM (active).
For `COc1cccc(C(=O)Nc2ncc3c(n2)CC(c2ccc(OC)cc2OC)CC3=O)c1` (stereo not drawn), the Potency was 11.2 µM (active).
In the case of `COc1cc(/C=C/c2ccnc3ccccc23)ccc1N(C)C`, the Potency is reported as 23.1 µM (active).
For `CCOC(=O)N1CCN(/C=C(\C#N)c2nc3ccccc3s2)CC1`, the Potency was 18.4 µM (active).
With `O=C1[C@@H]2[C@@H](CN3CN(c4ccccc4)N=C(c4ccccc4)[C@@]23c2ccccc2)C(=O)N1c1ccccc1` the Potency was “inactive”.
`O=C(N/N=C\C=C\c1ccc([N+](=O)[O-])o1)c1cccs1` was tested, and the Potency was 15.8 µM (active).
`COc1ccccc1-c1noc(-c2ccc(NCc3ccco3)c([N+](=O)[O-])c2)n1` was tested, and the Potency was 18.4 µM (active).
For `N#Cc1c(C(F)(F)F)cc(-c2ccccc2)nc1SCc1nc(N)nc(N2CCOCC2)n1`, the Potency was 16.4 µM (active).
With `Cc1ccc2nc(/C(C#N)=C\c3ccc([N+](=O)[O-])o3)[nH]c2c1` the Potency was 10.3 µM (active).
`CCN1/C(=C/C=C2/SC(=Nc3cccc4ncccc34)N(C)C2=O)Sc2ccccc21` was tested, and the Potency was 2.31 µM (active).
`CC(=O)c1sc2nc(-c3cccs3)cc(C(F)(F)F)c2c1N` was tested, and the Potency was 16.4 µM (active).
In the case of `COc1ccc(-n2nnnc2-c2cccc(OC)c2)cc1`, the Potency is reported as 1.25 µM (active).
With `COc1ccc2nc3ccccc3nc2c1NC(=O)c1ccc(Cl)cc1` the Potency was 23.1 µM (active).
With `CCCn1c(CN2CCN(C(=O)OCC)CC2)nc2cc(NC(=O)C(C)C)ccc21` the Potency was 12.5 µM (active).
`COc1cc(/C=C2\SC(=S)N(Nc3ncc(C(F)(F)F)cc3Cl)C2=O)ccc1O` was tested, and the Potency was 20.6 µM (active).
For `CCOc1cc(/C=C2\N=C(SC(C)C(N)=O)N(c3ccc(OC(F)F)cc3)C2=O)ccc1O` (stereo not drawn), the Potency was 4.44 µM (active).
In the case of `O=C(Nc1cc(Cl)ccc1-n1cncn1)c1ccc([N+](=O)[O-])s1`, the Potency is reported as 14 µM (active).
With `COc1ccc(N/C=C/c2nc(SC)nnc2C)cc1` the Potency was 18.4 µM (active).
For `Nc1ccc(/C=C/c2cc(Cl)nc3ccccc23)cc1`, the Potency was 23.1 µM (active).
For `O=C(N/N=C/c1cccc2ccccc12)c1n[nH]c2c1CCCC2`, the Potency was 1.98 µM (active).
For `CN1/C(=C/C=C(/C#N)C(N)=O)C(C)(C)c2ccccc21`, the Potency was 7.04 µM (active).
`COc1ccc(C(=O)N/N=C/c2ccccc2OC(=O)c2ccccc2)cc1` was tested, and the Potency was 3.96 µM (active).
`COc1ccccc1NC(=O)c1sc2ncn(CC(=O)Nc3ccccc3)c(=O)c2c1C` was tested, and the Potency was 20.6 µM (active).
With `COc1ccccc1N1CCN(C(=O)c2ccc3ncsc3c2)CC1` the Potency was “inactive”.
In the case of `CCOC(=O)c1ccc(/C=C2/C=C(c3ccccc3)N(c3ccc(Cl)c(C(=O)O)c3)C2=O)cc1`, the Potency is reported as 20.6 µM (active).
With `O=C(c1ccccc1F)n1c2c(c3ccccc31)CCCC2` the Potency was 11.2 µM (active).
For `COc1cccc(/C(O)=C/c2nc3ccc(C(=O)NCCc4cccc(C)c4)cc3[nH]c2=O)c1`, the Potency was 16.4 µM (active).
`ClCc1nc2ccccc2n1Cc1ccccc1` was tested, and the Potency was 18.4 µM (active).
`COc1ccc(NC(=O)c2c(Cl)n(C)c3ccccc23)cc1` was tested, and the Potency was 14 µM (active).
For `CCOC(=O)c1c(NC(=O)c2ccc(S(=O)(=O)N3CCC(C)CC3)cc2)sc2c1CCN(C)C2`, the Potency was 18.4 µM (active).
With `O=C(c1ccccc1)C1C(=O)c2ccccc2C1=O` the Potency was “inactive”.
`NC(=S)N/N=C/c1ccccc1OC(=O)/C=C/c1ccccc1` was tested, and the Potency was “inactive”.
With `CN(NC(=O)c1ccccc1)c1nc2ccccc2nc1C(F)(F)F` the Potency was 3.96 µM (active).
With `Cc1cccc(C)c1NC(=S)NC(C)CCc1ccccc1` (stereo not drawn) the Potency was “inactive”.
In the case of `COc1cccc(/C=N/n2c(C3CCCCC3)n[nH]c2=S)c1O`, the Potency is reported as “inactive”.
For `Cc1ccc(Cc2c(C3CCCCC3)nc3ccc(C)cn23)cc1`, the Potency was “inactive”.
With `COc1cc(-c2cnc3c(NC(C)=O)cc(-c4ccccc4CN(C)C)cn23)cc(OC)c1OC` the Potency was 12.5 µM (active).
In the case of `COc1cc2cc(-c3ccc(OC)c(OC)c3C)nc(N)c2cc1OC`, the Potency is reported as 1.77 µM (active).
For `Cc1ccc2c(CC(=O)NCc3ccco3)coc2c1C`, the Potency was 9.94 µM (active).
With `CCN(CC)c1cc(C)c(/C=C/c2ccnc3ccccc23)cc1C` the Potency was 20.6 µM (active).
With `O=C(NNC1=Nc2cccc3cccc1c23)c1ccc(Br)cc1` the Potency was 23.1 µM (active).
For `COc1ccc(C(=O)Nc2sc3c(c2C#N)CCN(C(C)=O)C3)cc1`, the Potency was 9.94 µM (active).
